Only some compounds are listed: those with a hit (about 2.9% of all), similar ones and a draw of the others.
PGE2 EP2 inh: blocks the human prostaglandin E2 receptor EP2. P43116. C6 glioma cells expressing human EP2, cAMP TR-FRET; cells stimulated with saturating PGE2. inhibition, % at 25 µM. hit rate 0.52% among 260,000;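 active = percent inhibition above 40 after rounding to a whole number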;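 also: rat C6 glioma host cells with rolipram phosphodiesterase inhibitor present; the protocol text gives 20 µM as final concentration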
Target sequence (P43116 whole entry, looked up): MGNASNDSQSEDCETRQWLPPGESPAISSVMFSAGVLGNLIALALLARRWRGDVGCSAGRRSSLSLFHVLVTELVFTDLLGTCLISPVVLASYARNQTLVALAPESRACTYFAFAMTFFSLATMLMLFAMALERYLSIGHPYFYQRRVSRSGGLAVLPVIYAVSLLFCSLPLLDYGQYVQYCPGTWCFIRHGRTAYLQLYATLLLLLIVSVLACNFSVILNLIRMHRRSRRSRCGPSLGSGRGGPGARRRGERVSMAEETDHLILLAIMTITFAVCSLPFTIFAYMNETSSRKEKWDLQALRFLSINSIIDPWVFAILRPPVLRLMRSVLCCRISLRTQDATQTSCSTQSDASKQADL
PG9 binder: PG9 antibody binding by small molecule. TR-FRET gp120-PG9 antibody binding. inhibition, % at 6.7 µM. hit rate 0.43% among 360,000. AID 624416; in the data active = inhibition above about 8.5%
SKN-1 block: blocks SKN-1 activity in C. elegans; C. elegans VP596 Pgst-4::GFP/RFP ratio, acrylamide-induced, 24 h; inhibition, % at 21.8 µM; hit rate 0.49% among 360,000;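 active = interference check ratio from 0.5 to 1.5 plus GFP to RFP signal ratio inhibition reaching or exceeding a fixed threshold, cut at about 30% in these data, passing the limit was not always enough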
EP2 mod: modulates human prostaglandin E2 receptor EP2 signaling; AID 940; hit rate 0.83% among 260,000; P43116; induction, % at 25 µM; EP2-expressing cells, cAMP HTRF FRET, PGE2 co-stimulation;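 active = compounds whose cAMP rise, as percent of the full-agonist control response, exceeds 60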;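 also: rat C6 glioma line stably carrying human EP2 under a CMV promoter; the protocol text gives 20 µM as final concentration; 100% = response of wells given 1 µM PGE2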
RAM network inh: blocks the yeast RAM network; S. cerevisiae dse1pr::URA3 reporter, 5-FOA growth OD615, 2 d; analog-sensitive cbk1-as2 kinase mutant strain; inhibition, % at 50 µM; hit rate 1.8% among 190,000; AID 868;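 active = inhibition above a set limit, 3 SD over mean compound inhibition, cut at about 8.4% in these data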;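 also: 0% = DMSO-only wells with no growth and 100% = 10 µM 1-NA-PP1 full growth; inhibition rescues growth on 5-FOA so higher OD means more RAM inhibition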
NR1D1 modulator: modulators of human Rev-erb alpha DNA binding. activity, % at 10 µM. Rev-erbα–FITC-DNA binding, fluorescence polarization, 90 min. hit rate 0.79% among 370,000. P20393;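 active = activity above about 14%, limit read from the data; passing the limit was not always enough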;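 also: 0% = DMSO wells with 35 nM protein and 100% = DMSO wells with 750 nM protein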
EP2 cAMP induct: human EP2 receptor cAMP induction, negative in counter-screens; shares compounds with EP2 mod; C6 glioma EP2 cells, cAMP HTRF induction; plus low (about EC15) PGE2 agonist; calls only at 20 µM (by protocol); hit rate 47% among 1,300; AID 1080;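 active = cAMP induction above 50% in the main assay while under 30% in all four parallel counter assays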;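 also: rat C6 glioma cells stably expressing human EP2 receptor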
Numbers without * were called inactive; i = inactive; / = no result given; + = active, no number.

SMILES	PGE2 EP2 inh	PG9 binder	SKN-1 block	EP2 mod	RAM network inh	NR1D1 modulator	EP2 cAMP induct
CC1Cc2ccccc2N1C(=O)Cn1c(=O)n(C)c2ncccc21 (stereo not drawn)	/	/	/	11	/	/	/
CCOc1nc(C)cc(C)c1S(=O)(=O)c1ccc(Cl)cc1	4	-1	-4	81*	8.7*	1	+
CCC(C)(C(=O)NC1CCCCC1)N(C(=O)C1CCC(=O)N1)c1ccccc1 (stereo not drawn)	7	0	-15	67*	-1	0	i
Cc1cccc(NC(=S)NC2CC3CCCC(C2)N3C2CC2)c1C (stereo not drawn)	12	/	/	-93	/	/	/
CS(=O)(=O)N(CC(=O)Nc1cccnc1)c1ccccc1F	11	/	/	-7	/	/	/
COc1cc(O)c2c(=O)cc(C)oc2c1CC=C(C)C	9	/	/	92*	/	/	+
COc1ccc(S(=O)(=O)N(Cc2cc3cc(C)c(C)cc3[nH]c2=O)CC2COCCO2)cc1 (stereo not drawn)	7	/	/	-18	/	/	/
CC(C)(C)c1ccc(S(=O)(=O)Nc2ccccn2)cc1	5	-1	8	9	3	1	/
CCOC(=O)c1c(CC(C)C)csc1/N=C/C1C(=O)CCCC1=O	1	-2	2	68*	1	0	i
CC[C@H](Cn1ncc2ccccc2c1=O)NC(=O)c1ccc2c(c1)OCO2	/	/	/	-9	/	/	/
C/C(CCC(C)C)=N\NC(=S)NCc1ccccc1	8	-2	11	66*	1	-4	+
O=C(Cc1n[nH]c(=O)c2ccccc12)N1CCC2(CC1)Nc1ccccc1-n1cccc12	2	/	/	15	/	/	/
O=C(c1ccc(Cl)cc1)c1oc2ccccc2c1CS(=O)c1ccccc1 (stereo not drawn)	1	-2	13	71*	2	-3	+
Cc1ccc(NC(=O)CN2C(=O)C(C)(C)Oc3ccc(C(=O)NC(C)(C)C)cc32)cc1	9	/	/	-41	/	/	/
CCOC(=O)CC(=O)CSc1ncnc2c1oc1ccccc12	/	-16	-8	67*	2	6	i
CCOc1nc2cccc(C(=O)OC(C)OC(=O)OC3CCCCC3)c2n1Cc1ccc(-c2ccccc2-c2nn[nH]n2)cc1 (stereo not drawn)	10	/	/	59	/	-4	i
CCn1c(SCC(=O)Nc2cccc(C(=O)OC)c2)nc2ccccc2c1=O	11	/	/	12	/	/	/
COc1ccc(-c2cc(-n3c(C(F)(F)F)nc4ccccc43)n(CCC#N)n2)cc1	11	2	2	36	4	5	/
CCn1c(=O)c2c(nc(SCc3ccc(C)cc3)n2C)n(C)c1=O	11	/	/	-5	/	/	/
CCCOc1ccc(-c2csc(NC(=O)COC)n2)cc1	22	/	/	-2	/	/	/
Cc1ccccc1OCc1nc2ccccc2c(=O)n1/N=C/c1ccco1	17	0	5	67*	0	-3	i
O=C(Nc1ccccc1Sc1ccccc1)c1ccc(F)cc1	2	-1	25	72*	1	-4	+
CCCCOc1ccccc1Cn1c(=O)oc2ccccc21	8	2	2	62*	11*	0	+
O=c1[nH]c(=S)c2c(n1-c1ccccc1)CCC2	33	3	-5	82*	1	1	i
C=CCn1c(SCC(N)=O)nc(C)cc1=O	12	-1	2	68*	-1	0	i
SMILES	PGE2 EP2 inh	PG9 binder	SKN-1 block	EP2 mod	RAM network inh	NR1D1 modulator	EP2 cAMP induct
CC1=NN(c2nc(-c3ccccc3)cs2)C(=O)C1N=Nc1ccccc1 (stereo not drawn)	9	-1	1	9	5	-10	/
CCOP(=O)(OCC)c1nc(-c2ccc(Cl)cc2)oc1NCc1ccccc1	4	-2	-8	78*	4	7	i
CCOC(=O)C1=C(C)N(C)C(C)=C(C(=O)OCC)C1c1ccc(Cl)cc1	0	-2	-2	52	6	0	/
COc1ccc2cc(C)c3nn(CN(C)Cc4ccccc4)c(=O)n3c2c1	/	/	/	-5	/	/	/
CCN(CC)C(=O)Cn1nc(C)n2c(cc3ccsc32)c1=O	/	/	/	-11	/	/	/
O=C1C(=O)c2ncccc2-c2cccnc21	16	/	/	33	/	/	/
COc1ccc(-c2cc(C(F)(F)F)nc(NC3CCCC3)n2)cc1OC	8	-1	11	68*	2	4	i
O=C(NCc1ccccc1Cl)C1CCN(C(=O)NC2CCCCC2)CC1	7	/	/	7	/	/	/
C/C(=N\NC(=O)NC1CCCCC1)C1CCCCC1	10	0	17	71*	1	0	i
Cc1nn(Cc2c(Cl)cccc2Cl)c(C)c1C(=O)NCc1ccc(C)n1C	4	-1	16	75*	2	0	i
CCOC(=O)C1=C(CC)OC(N)=C(C#N)C1c1ccsc1 (stereo not drawn)	6	0	3	57	3	-3	i
Cc1ccc(Cn2c(Cc3ccccc3)nc3ccccc32)cc1	4	-2	8	80*	2	8	+
CC1(C)Cc2nc3nc(SCC(=O)Nc4ccccc4)nc(N)c3cc2CO1	6	-1	1	71*	3	-3	+
CCn1c2ccccc2c2cc(Nc3cc(C)nc4ncnn34)ccc21	8	-2	5	83*	-1	2	+
Cc1sc(NC(=O)Cc2ccc3c(c2)OCO3)nc1-c1ccc2c(c1)CCN2C(=O)c1cccc(F)c1	5	2	8	72*	4	7	i
COc1cccc(OCc2nnc(SCC(=O)Nc3ccc(C(C)=O)cc3)n2C)c1	13	/	/	-19	/	/	/
CCOc1ccccc1C(=O)Nc1ccsc1C(=O)OC	11	0	5	81*	1	1	+
COc1ccc(-c2nc3c(c(=O)[nH]c(=O)n3Cc3ccccc3)n2CCO)cc1	/	-1	1	/	/	0	/
O=C(NCc1cccs1)C1CC(c2ccccc2Cl)=NO1 (stereo not drawn)	5	/	/	-20	/	/	/
O=C(CO/N=C/c1ccccc1)N1c2ccccc2Oc2ccccc21	12	-1	22	66*	5	4	i
COc1ccc2c(C(=O)O)cc(-c3ccco3)nc2c1	12	/	/	-13	/	/	/
O=C(O)CSc1nnc(-c2ccco2)n1C1CCCCC1	9	/	/	-56	/	/	/
CCc1nnc(NC(=O)CSc2nnc(-c3ccccc3C)o2)s1	24	/	/	-22	/	/	/
Cc1ccc(N(CC(=O)N2CCCCC2)S(C)(=O)=O)c(C)c1	12	/	/	-5	/	/	/
